Inconclusive results are not listed. A call without a number means that no potency is given here. The source made the active and inactive calls. Unless noted, calls come from the whole dose curve; as a rule, active = well fitted curve in the direction sought with a large enough effect; inconclusive = small, poorly fitted or top-dose-only effect, or another doubt; inactive = no such curve, though single readings can be large; an effect the other way counts as inactive or inconclusive.

The target of assay [1] is ATP-dependent 6-phosphofructokinase (Trypanosoma brucei brucei) (UniProt O15648). Nature of the assay: qHTS Assay to Find Inhibitors of T. brucei phosphofructokinase: hit validation (AID 492961). Note: potency is the fitted concentration of half-maximal effect. In outline:
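Measures ADP output of PFK (1.25 nM) at 0.1 mM ATP, 0.5 mM F6P, pH 8.0 TEA buffer with 5 mM MgCl2. No-enzyme wells define full inhibition; uninhibited enzyme wells define zero.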

The target in assay [2] is Ubiquitin carboxyl-terminal hydrolase 1 (Homo sapiens) (UniProt O94782). Nature of the assay: Inhibitors of USP1/UAF1: Pilot qHTS (AID 504865). Note: nearly all actives have a fitted effect of over 35% in size. Note: potency is the fitted concentration of half-maximal effect. In outline: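 USP1/UAF1 complex at 1 nM preincubated 15 min at room temperature with compound, then Ub-Rho substrate added at 150 nM final. Fluorescence (480/540 nm) read kinetically in 50 mM HEPES pH 7.8, 0.5 mM EDTA, 1 mM TCEP, 0.1 mg/ml BSA, 0.01% Tween-20.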
Ubiquitin carboxyl-terminal hydrolase 1 (Homo sapiens), sequence (O94782 whole entry, looked up): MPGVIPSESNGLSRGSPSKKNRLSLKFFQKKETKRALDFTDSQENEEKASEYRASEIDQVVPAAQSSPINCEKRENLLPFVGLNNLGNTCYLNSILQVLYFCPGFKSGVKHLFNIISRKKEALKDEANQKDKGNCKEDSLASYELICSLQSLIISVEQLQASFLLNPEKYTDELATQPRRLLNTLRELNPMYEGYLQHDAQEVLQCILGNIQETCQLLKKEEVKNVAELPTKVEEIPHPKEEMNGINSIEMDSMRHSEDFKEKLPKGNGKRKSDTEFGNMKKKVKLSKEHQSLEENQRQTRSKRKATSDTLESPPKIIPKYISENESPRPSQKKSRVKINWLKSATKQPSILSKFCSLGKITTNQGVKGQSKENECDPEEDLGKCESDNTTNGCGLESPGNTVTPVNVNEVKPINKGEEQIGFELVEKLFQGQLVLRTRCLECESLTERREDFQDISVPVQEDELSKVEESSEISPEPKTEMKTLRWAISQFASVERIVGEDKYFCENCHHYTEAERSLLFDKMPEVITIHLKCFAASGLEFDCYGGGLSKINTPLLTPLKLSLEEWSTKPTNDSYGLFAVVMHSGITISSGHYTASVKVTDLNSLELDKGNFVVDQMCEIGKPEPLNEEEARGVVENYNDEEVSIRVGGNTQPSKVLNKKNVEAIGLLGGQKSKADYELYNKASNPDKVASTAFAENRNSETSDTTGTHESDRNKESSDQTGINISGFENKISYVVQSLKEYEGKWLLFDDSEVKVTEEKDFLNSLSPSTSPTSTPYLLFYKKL
Background: In qHTS, concentration-response curves come from the screen itself.

Assay [3] deals with D(1A) dopamine receptor (Homo sapiens) (UniProt P21728). Description: HTS Assay for Allosteric Agonists of the Human D1 Dopamine Receptor: Primary Screen for Agonists (AID 488981). Note: potency is the fitted concentration of half-maximal effect. In outline: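 Calcium flux in an inducible, force-coupled HEK293 Trex D1 line (overnight at 30 C): agonist mode is the 180 s kinetic read after compound; potentiator mode is the following 180 s read after dopamine at EC20.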
D(1A) dopamine receptor (Homo sapiens), sequence (P21728 whole entry, looked up): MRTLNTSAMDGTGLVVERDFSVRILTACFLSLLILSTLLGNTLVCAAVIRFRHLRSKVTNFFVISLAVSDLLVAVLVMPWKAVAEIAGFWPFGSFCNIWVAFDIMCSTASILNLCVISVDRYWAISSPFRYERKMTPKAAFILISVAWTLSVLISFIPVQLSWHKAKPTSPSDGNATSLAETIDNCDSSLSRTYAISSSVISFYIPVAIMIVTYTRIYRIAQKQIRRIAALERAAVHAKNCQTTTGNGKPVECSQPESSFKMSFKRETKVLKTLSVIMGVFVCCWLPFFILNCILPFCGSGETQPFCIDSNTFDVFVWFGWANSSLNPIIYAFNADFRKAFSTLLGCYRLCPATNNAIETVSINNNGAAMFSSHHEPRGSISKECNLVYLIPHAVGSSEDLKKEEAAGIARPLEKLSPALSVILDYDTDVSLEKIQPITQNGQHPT

Assay [4] is described as follows: Validation screen for small molecules that induce genotoxicity in human embryonic kidney (HEK293T) cells expressing luciferase-tagged ELG1 (AID 493106). In outline:
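In this validation screen, increased ELG1-luciferase signal flags compounds causing genetic stress. HEK293T reporter cells are treated 16 hr (37 °C, 5% CO2), developed with ONE-Glo for 30 min at room temperature, and imaged on a CCD-based reader.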

Assay [5] addresses Thyrotropin-releasing hormone receptor (Homo sapiens) (UniProt P34981). Nature of the assay: qHTS for Small Molecule Agonists and Allosteric Enhancers of Human TRH Receptor: Validation Screen for Agonists (AID 493127;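 active = calcium activation more than 3 SD above the typical response in the agonist read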;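 note: intracellular calcium rise by fluo-8 fluorescence before TRH EC20 addition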). Conditions: TRH receptor agonist cell assay; at 2 µM; stronger effect = higher value. In outline:
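Kinetic fluorescence assay of agonist-induced calcium release: overnight-plated TRHR cells, room-temperature fluo-8 loading, baseline then compound addition with per-second reads.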

A short description of assay [6]: Nrf2 qHTS screen for inhibitors: Validation (AID 493153; active = well fitted inhibition curve with a large enough effect in the main read-out, with a control signal flat, not every such curve was filed as active). Conditions: Potency: luciferase luminescence; viability change: measured here: cytotoxicity max response. In outline: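 In this counterscreened reporter format, each well gives two signals: CellTiter-Fluor fluorescence for cytotoxicity and ARE-luciferase luminescence for Nrf2 function. A549 ARE_Fluc cells in 5% FBS OPTI-MEM were exposed to compound titrations for 18-24 h.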

Assay [7] is described as follows: qHTS for Inhibitors of Cell Surface uPA Generation: Validation Assay (AID 493164).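 Note: RAW 264.7 macrophage cells exposed to compound for 18 h.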 In outline: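 Compounds are titrated over seven points (2.45 nM–38.3 uM final) onto pre-plated RAW 264.7 cells and incubated for 18 h. Retained intracellular ATP, measured with ATP-Lite, indicates blocked lethal factor entry.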
Assay [8] has as its target Galactokinase (Homo sapiens) (UniProt P51570). Nature of the assay: qHTS Validation Assay for Inhibitors of Human Galactokinase (GALK) (AID 493189). The gist of the method: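 GALK (5 nM) with 35 uM ATP and 100 uM galactose in HEPES pH 8.0 with MgCl2, NaCl, DTT and BSA. Reaction ran 1 h at room temperature. Residual ATP read by Kinase-Glo Plus luminescence.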
Assay [9] can be described thus: Validation screen for small molecules that induce DNA re-replication in SW480 colon adenocarcinoma cells (AID 504364). In outline:
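Hoechst-stained SW480 nuclei, imaged at 405 nm excitation after 48 hr compound exposure, were counted for elevated DNA content as the re-replication signal.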

Assay [10] concerns the target Peptidyl-prolyl cis-trans isomerase NIMA-interacting 1 (Homo sapiens) (UniProt Q13526). Description: qHTS Validation Assay to Find Inhibitors of Pin1 (AID 504536; active = well fitted inhibition curve with a large enough effect in the polarisation, with a control signal flat, not every such curve was filed as active; the % refers to the polarisation). The gist of the method:
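Fluorescence polarization competition: compounds (titration) displace HiFluor-488-labeled Pin1-1b peptide from Pin1 (0.3 uM final) in pH 7.5 HEPES buffer with DTT, 10 min at room temperature; %Activity normalized to no-enzyme wells, curves fitted.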

The target of assay [11] is Phosphoglycerate kinase, glycosomal (Trypanosoma brucei brucei) (UniProt P07378). Description: qHTS Validation Assay to Find Inhibitors of Phosphoglycerate Kinase (AID 504547). The gist of the method: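 Luminescence end-point (Kinase-Glo Plus, 10 min) after a 60 min room-temperature coupled reaction. GAPDH at 100nM final supplies 1,3-BPG to PGK. Buffer: 100mM TEA pH 7.6, 5mM MgCl2, 0.01% Tween-20. Wells lacking PGK served as controls.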
Phosphoglycerate kinase, glycosomal (Trypanosoma brucei brucei), sequence (P07378 whole entry, looked up): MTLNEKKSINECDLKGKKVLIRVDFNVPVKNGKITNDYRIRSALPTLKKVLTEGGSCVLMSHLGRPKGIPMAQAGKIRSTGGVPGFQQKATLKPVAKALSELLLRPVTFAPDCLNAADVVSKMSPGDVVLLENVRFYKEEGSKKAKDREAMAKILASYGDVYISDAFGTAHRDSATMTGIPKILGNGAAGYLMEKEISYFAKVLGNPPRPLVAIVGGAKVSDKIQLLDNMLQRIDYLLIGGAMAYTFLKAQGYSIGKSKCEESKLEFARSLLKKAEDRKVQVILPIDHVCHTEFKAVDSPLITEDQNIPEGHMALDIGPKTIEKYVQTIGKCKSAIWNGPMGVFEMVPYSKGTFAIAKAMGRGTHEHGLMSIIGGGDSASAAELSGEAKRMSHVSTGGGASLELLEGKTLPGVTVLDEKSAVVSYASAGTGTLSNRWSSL

In assay [12] the target is phosphoglycerate mutase (Leishmania major) (UniProt Q4Q090). Nature of the assay: qHTS Validation Assay to Find Inhibitors of Phosphoglycerate Mutase (AID 504548). Note: series mostly up to about 58 µM. The gist of the method: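 Luminescent end-point read-out via Kinase-GloPlus after a 10-minute development. Reaction: 1.25nM Leishmania major PGAM with substrate and compound, 45 minutes at room temperature in TEA buffer (pH 7.6) with MgCl2 and Tween-20.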
phosphoglycerate mutase (Leishmania major), sequence (Q4Q090 1-553): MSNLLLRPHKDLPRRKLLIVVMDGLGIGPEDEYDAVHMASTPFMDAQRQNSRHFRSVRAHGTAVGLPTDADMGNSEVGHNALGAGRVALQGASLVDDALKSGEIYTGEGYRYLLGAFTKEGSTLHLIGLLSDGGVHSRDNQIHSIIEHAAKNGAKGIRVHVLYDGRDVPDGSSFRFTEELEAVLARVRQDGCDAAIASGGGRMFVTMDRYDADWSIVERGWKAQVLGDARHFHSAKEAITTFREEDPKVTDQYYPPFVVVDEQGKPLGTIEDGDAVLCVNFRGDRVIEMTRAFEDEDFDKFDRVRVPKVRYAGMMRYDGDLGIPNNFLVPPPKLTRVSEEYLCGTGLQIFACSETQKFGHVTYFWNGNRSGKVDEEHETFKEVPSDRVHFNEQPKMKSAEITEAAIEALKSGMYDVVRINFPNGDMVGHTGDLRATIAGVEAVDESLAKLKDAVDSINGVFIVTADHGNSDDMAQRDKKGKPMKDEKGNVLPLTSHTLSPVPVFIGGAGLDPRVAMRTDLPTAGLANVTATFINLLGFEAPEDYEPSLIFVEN

The target of assay [13] is ATPase family AAA domain-containing protein 5 (Homo sapiens) (UniProt Q96QE3). Nature of the assay: Validation screen for small molecules that inhibit ELG1-dependent DNA repair in human embryonic kidney (HEK293T) cells expressing luciferase-tagged ELG1 (AID 493107).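 Note: cells co-treated with the DNA-damaging agent 5-fluorouridine alongside compound; series mostly up to about 46 µM; inhibitors lower the ELG1-luciferase luminescence signal; nearly all actives have a fitted effect of over 70% in size.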 The gist of the method: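 Compounds reducing 5-fluorouridine-driven ELG1-luciferase signal in HEK293T cells were scored; exposure lasted 16 hr at 37 °C with luminescence detected via ONE-Glo.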

Assay [14] in a line: qHTS for Inhibitors of ATXN expression: Validation of Cytotoxic Assay (AID 588349). The gist of the method: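 Toxicity of test compounds toward HEK293 cells is scored from cellular ATP content measured by CellTiter Glo. Cells receive titrated doses and incubate 72 hr at 37 degrees C beforehand.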
Assay [15] can be described thus: qHTS for Inhibitors of ATXN expression: Validation (AID 588378). Note: series mostly up to about 57 µM; nearly all actives have a fitted effect of over 75% in size. The gist of the method: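 HEK293 cells carrying ATXN2-firefly luciferase reporter, treated with compound 24 h at 37 °C. Viability read first by CellTiter-Fluor (405/525 nm), then reporter expression by Bright-Glo luminescence; controls were a known ATXN2 expression inhibitor and a luciferase inhibitor.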

ATP-dependent 6-phosphofructokinase (Trypanosoma brucei brucei), sequence (O15648 whole entry, looked up): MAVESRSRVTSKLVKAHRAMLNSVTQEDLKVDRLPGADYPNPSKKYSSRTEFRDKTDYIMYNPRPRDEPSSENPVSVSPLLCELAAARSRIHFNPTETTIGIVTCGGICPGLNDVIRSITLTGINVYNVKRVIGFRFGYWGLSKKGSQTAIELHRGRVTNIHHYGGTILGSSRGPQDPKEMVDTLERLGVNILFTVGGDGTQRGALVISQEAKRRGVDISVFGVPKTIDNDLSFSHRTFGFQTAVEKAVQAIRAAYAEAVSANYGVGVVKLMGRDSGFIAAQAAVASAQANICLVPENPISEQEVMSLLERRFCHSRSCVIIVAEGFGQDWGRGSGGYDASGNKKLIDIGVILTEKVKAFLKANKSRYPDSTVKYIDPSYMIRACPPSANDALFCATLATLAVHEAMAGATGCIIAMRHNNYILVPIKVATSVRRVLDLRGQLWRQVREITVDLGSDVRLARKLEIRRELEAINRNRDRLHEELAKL
Peptidyl-prolyl cis-trans isomerase NIMA-interacting 1 (Homo sapiens), sequence (Q13526 whole entry, looked up): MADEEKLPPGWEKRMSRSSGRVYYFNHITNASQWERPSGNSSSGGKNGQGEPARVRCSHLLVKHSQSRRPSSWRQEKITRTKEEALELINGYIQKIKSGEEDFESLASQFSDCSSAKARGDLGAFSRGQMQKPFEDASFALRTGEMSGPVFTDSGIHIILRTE
Thyrotropin-releasing hormone receptor (Homo sapiens), sequence (P34981 whole entry, looked up): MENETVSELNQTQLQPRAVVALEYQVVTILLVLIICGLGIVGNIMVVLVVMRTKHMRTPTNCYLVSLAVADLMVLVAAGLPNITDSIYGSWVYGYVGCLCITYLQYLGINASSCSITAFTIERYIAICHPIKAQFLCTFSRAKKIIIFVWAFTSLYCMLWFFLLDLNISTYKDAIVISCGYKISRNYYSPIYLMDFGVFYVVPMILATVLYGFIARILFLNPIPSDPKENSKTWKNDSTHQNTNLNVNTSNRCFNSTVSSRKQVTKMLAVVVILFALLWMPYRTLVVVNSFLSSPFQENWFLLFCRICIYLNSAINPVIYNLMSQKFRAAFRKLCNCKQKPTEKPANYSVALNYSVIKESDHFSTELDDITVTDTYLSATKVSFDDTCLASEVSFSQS
Galactokinase (Homo sapiens), sequence (P51570 whole entry, looked up): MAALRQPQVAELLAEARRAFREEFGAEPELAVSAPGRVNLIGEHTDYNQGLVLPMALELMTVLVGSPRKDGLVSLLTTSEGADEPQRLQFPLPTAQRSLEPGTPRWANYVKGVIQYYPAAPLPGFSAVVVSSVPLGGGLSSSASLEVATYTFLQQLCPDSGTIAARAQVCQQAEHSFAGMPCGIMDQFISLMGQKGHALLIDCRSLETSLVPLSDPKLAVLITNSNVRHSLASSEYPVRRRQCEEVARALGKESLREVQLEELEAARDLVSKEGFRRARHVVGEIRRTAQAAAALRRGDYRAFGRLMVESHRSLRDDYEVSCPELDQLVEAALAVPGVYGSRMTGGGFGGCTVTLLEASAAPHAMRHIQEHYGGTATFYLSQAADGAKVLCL

Consider `CCC(=O)Nc1ccc(O)cc1`, for which the Potency result in assay [1] and in assay [2] was “inactive” each time.

Take `CC(C(O)c1ccc(O)cc1)N1CCC(Cc2ccccc2)CC1` (stereo unspecified): the Potency in assay [3] is 11.2 µM (active). For the same molecule, the Potency result in assay [1], in [4], in assay [6] and in assay [2] was “inactive” in each case. Besides, the activation in [5] is 5.75% (inactive). Besides, in [6], the viability change is -19.8%. Further, the molecule was classed as inactive in assay [7], in assay [8], in [9], in [10], in [11] and in [12].

`CN(C)CCN(Cc1ccccc1)c1ccccn1`: the Potency entry in [1] and in [2] was “inactive” throughout.

Regarding `CCOc1nc2cccc(C(=O)O)c2n1Cc1ccc(-c2ccccc2-c2nn[nH]n2)cc1`, the Potency result in assay [1] is “inactive”.

As for `C[C@@H]1CN(c2c(F)c(F)c3c(=O)c(C(=O)O)cn(C4CC4)c3c2F)C[C@H](C)N1`, the Potency entry in [1] and in assay [2] was “inactive” each time.

On to `CCOC(=O)[C@H](CCc1ccccc1)N[C@@H](C)C(=O)N1C(=O)N(C)C[C@H]1C(=O)O`, for which the Potency entry in [1] and in [2] was “inactive” each time.

As to `O=S(=O)(O)c1cc(I)c(O)c2ncccc12`, the Potency in [1] was 31.6 µM (active). In assay [2], the Potency result is “inactive”.

On to `Nc1ccc(S(=O)(=O)Nc2nccs2)cc1`, for which the Potency entry in [2] is “inactive”.

In the case of `c1ccc2c(CC3=NCCN3)cccc2c1`, the Potency entry in assay [2] was “inactive”.

In the case of `COc1ccccc1O`, the Potency entry in assay [1] and in [2] was “inactive” each time.

`O=C(O)COc1nn(Cc2ccccc2)c2ccccc12`: the Potency result in assay [1] and in assay [2] was “inactive” in each case.

On to `CN1CCOC(c2ccccc2)c2ccccc2C1` (stereo unspecified), for which the Potency result in [2] was “inactive”.

For the molecule `CC(O)CN(CCN(CC(C)O)CC(C)O)CC(C)O` (stereo unspecified), the Potency entry in assay [1] and in [2] was “inactive” each time.

For `Oc1ccc(C(O)CNCCCCCCNCC(O)c2ccc(O)c(O)c2)cc1O` (stereo unspecified), in [2], the Potency entry is “inactive”.

Take `CC(C)(C)C(=O)C(Oc1ccc(Cl)cc1)n1ccnc1` (stereo unspecified): the Potency result in assay [1] and in assay [2] was “inactive” throughout.

Turning to `CC(C)(C)[C@]1(O)CCN2C[C@H]3c4ccccc4CCc4cccc(c43)[C@@H]2C1`, the Potency entry in assay [4], in [6], in assay [2], in assay [14] and in [15] was “inactive” each time. Further, the outcome in assay [13], in assay [7], in assay [10], in [11] and in [12] was inactive. Besides, the viability change in assay [6] was -7.91%.

Take `Cc1c(Cl)cccc1Nc1ccccc1C(=O)O`: the Potency result in assay [2] is “inactive”.

As to `CC(COc1ccccc1)NC(C)C(O)c1ccc(O)cc1` (stereo unspecified), the Potency entry in assay [2] was “inactive”.

Consider `CCCCOC(=O)c1ccc(O)cc1`, for which the Potency result in assay [2] was “inactive”.

Turning to `O=c1cc[nH]c(=O)[nH]1`, the Potency result in [1] and in assay [2] was “inactive” throughout.

`O=C(O)c1ccccn1`: the Potency entry in assay [1] and in [2] was “inactive” in each case.

Take `COc1ccc(S(=O)(=O)Nc2nnc(CC(C)C)s2)cc1`: the Potency entry in assay [1] and in assay [2] was “inactive” in each case.

In the case of `CCCCN1CCCC[C@H]1C(=O)Nc1c(C)cccc1C`, the Potency entry in assay [1] and in assay [2] was “inactive” in each case.

`CCCCN(CCCC)CC(O)c1cc(Cl)cc2c1-c1ccc(Cl)cc1/C2=C/c1ccc(Cl)cc1` (stereo unspecified): the Potency entry in assay [1] and in assay [2] was “inactive” throughout.

Take `CN1CCCCC1CCN1c2ccccc2Sc2ccc(S(C)=O)cc21` (stereo unspecified): the Potency result in assay [1] and in [2] was “inactive” throughout.

For the molecule `Cc1cccc(Nc2cc(Cl)nc(SCC(=O)O)n2)c1C`, the Potency result in assay [2] was “inactive”.

In the case of `O=C(O)CN1C(=O)c2cccc3cccc(c23)C1=O`, the Potency entry in assay [1] and in [2] was “inactive” in each case.

Take `O=c1cc(CO)occ1O`: the Potency entry in assay [2] was “inactive”.

Take `O=C(Oc1ccccc1C(=O)O)c1ccccc1O`: the Potency result in assay [1] and in assay [2] was “inactive” each time.

Consider `CC1(C)OC(=O)NC1=O`, for which the Potency result in assay [2] was “inactive”.

As to `O=C1NC(=O)[C@@]2(CCOc3ccc(F)cc32)N1`, the Potency result in assay [2] is “inactive”.

`Cc1cc(O)cc2c1O[C@](C)(CCC[C@H](C)CCC[C@H](C)CCCC(C)C)CC2`: the Potency result in assay [1] and in assay [2] was “inactive” in each case.

As for `CC1(C)CO[C@@H](CC(=O)O)CN1`, the Potency entry in assay [1] and in assay [2] was “inactive” each time.

As to `OC[C@H]1O[C@@H](O[C@@H]2[C@@H](CO)O[C@](O)(CO)[C@H]2O)[C@H](O)[C@@H](O)[C@H]1O`, the Potency entry in assay [2] was “inactive”.

In the case of `c1ccc(CN(CC2=NCCN2)c2ccccc2)cc1`, the Potency entry in [1] and in assay [2] was “inactive” in each case.

With `COc1cc(C(=O)N2CCOCC2)cc(OC)c1OC`, the Potency result in assay [1] and in assay [2] was “inactive” in each case.

For `N[C@@H](CSCCCO)C(=O)O`, the Potency result in assay [1] and in assay [2] was “inactive” each time.

For the molecule `CCCCCCCCCCCCOS(=O)(=O)O`, the Potency entry in assay [1] is “inactive”. Also, the Potency in assay [2] was 79.4 µM (active).

For the molecule `CCOc1ccc2ccccc2c1C(=O)N[C@@H]1C(=O)N2[C@@H]1SC(C)(C)[C@@H]2C(=O)O`, the Potency result in assay [1] and in [2] was “inactive” in each case.

Take `OCC(O)CN1CCN(c2ccccc2)CC1` (stereo unspecified): the Potency entry in assay [2] was “inactive”.

On to `CCOC(CN1CCN(CC(C)C(=O)c2ccccc2)CC1)c1ccccc1` (stereo unspecified), for which the Potency entry in [1] and in [2] was “inactive” throughout.

For `COc1cc(C)c(Cc2cnc(N)nc2N)cc1OC`, the Potency result in [1] and in assay [2] was “inactive” in each case.

Turning to `NCCNCCNCCN`, the Potency entry in [1] and in assay [2] was “inactive” throughout.

Consider `CC(=O)NC(Cc1ccccc1)C(=O)O` (stereo unspecified), for which the Potency result in assay [2] is “inactive”.

`COc1ccc2[nH]c(S(=O)Cc3ncc(C)c(OC)c3C)nc2n1` (stereo unspecified): the Potency result in [1] and in assay [2] was “inactive” throughout.

On to `CCC(=O)c1ccc(O)cc1`, for which the Potency result in assay [2] was “inactive”.
